# Tg IFNy HTS – blocks Toxoplasma gondii growth in the presence of IFN-gamma. Toxoplasma gondii growth in IFN-gamma-treated host cells; active compounds read low. activity change, negative = inhibition, % (test concentration not listed). 3.8% of 69,000 active. AID 1259416; in the data active = activity change below about -70%, passing the limit was not always enough;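 note: host cells are HeLa cells infected with Toxoplasma gondii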
# * marks the source's active call; other numbers are inactive results; i = inactive; ! = a repeat was not active. The entries come from a sample that favours hits as a whole.
SMILES,Tg IFNy HTS
OC[C@H]1O[C@@H](n2cnc3c(NC4CCCC4)ncnc32)[C@H](O)[C@@H]1O,-2
COc1ccc(Cl)cc1C(=O)NCCc1csc(-c2cccc(F)c2)n1,-90*
OC(CSc1nc(-c2ccccc2)ns1)C(F)(F)F (stereo not given),148
COc1ccc(S(=O)(=O)N2CCC3(CC2)Nc2cc(C)ccc2-n2cccc23)cc1Cl,13
CCC(Sc1ncc(-c2ccccc2)nn1)C(=O)Nc1sc2c(c1C#N)CCCC2 (stereo not given),150
Cc1nnc(NC(=O)CSc2ccccn2)s1,10
Cc1ccc(NC(=O)CC(=O)NCc2ccc(CN3CCCC3)cc2)cc1,-21
COc1ccc(-c2nn(-c3ccccc3)cc2C(=O)NCc2ccco2)cc1,-13
CC(C)Nc1nc(-c2nnc(-c3cccc(Cl)c3)o2)nc2ccccc12,-40
COc1cccc(C#Cc2ccc3c(c2)O[C@H](CN(C)C(=O)CN2CCOCC2)[C@@H](C)CN([C@H](C)CO)S3(=O)=O)c1,-6
O=C(O)c1cccc(-c2ccc3c(c2)OCO3)c1,-75*
COc1c2ccoc2cc2oc(=O)ccc12,-87*!
COc1ccc(-c2nc(CCNC(=O)c3cccs3)cs2)cc1OC,i
OCC1(Cc2ccc(F)cc2F)CCCN(c2nc3ccccc3s2)C1 (stereo not given),-8
Clc1ccc(SCc2csc(-c3ccc(Cl)cc3)n2)cc1,-5
COC(=O)c1cnc(NN2C(=O)CCC2=O)nc1C(F)(F)F,65
Cc1nn(Cc2nn[nH]n2)c(C)c1Br,55
CCS(=O)(=O)N1CCC2(CCC2NS(=O)(=O)c2ccccc2)CC1 (stereo not given),-5
Cc1cc(C(O)CN2CCN(S(=O)(=O)N3CCC(C)CC3)CC2)c(C)s1 (stereo not given),19
CO[C@@H]1CN(C)C(=O)c2cc(NS(=O)(=O)CC(F)(F)F)ccc2OC[C@H](C)NC[C@H]1C,400
COc1ccc(S(=O)(=O)N(C)C[C@H]2Oc3ccc(NC(=O)Nc4ccc(C(F)(F)F)cc4)cc3C(=O)N([C@H](C)CO)C[C@@H]2C)cc1,-42
Cc1ccc(NC(=O)CN2C(=O)CCc3cc(S(=O)(=O)N4CCCCC4C)ccc32)c(C)c1 (stereo not given),20
CCSc1nc2c(c(=O)n1C)C1(CCCCC1)Cc1ccccc1-2,-73*
CN(C)S(=O)(=O)c1ccc2c(c1)cc(C(=O)NCCN1CCCC1)n2Cc1ccccc1,-46
COc1ccc(NC(=O)c2c(O)c3cccnc3n(-c3cccc(F)c3)c2=O)cc1F,66
SMILES,Tg IFNy HTS
CCCNC(=O)N(C)C[C@H]1Oc2cc(C#C[C@@H](C)O)ccc2S(=O)(=O)N([C@@H](C)CO)C[C@H]1C,-23
CC1CCN(S(=O)(=O)c2ccc3c(c2)CCC(=O)N3CC(=O)Nc2cccc(F)c2)CC1,-11
O=C(Cc1ccccc1)N1CC[C@H]2CN(Cc3cccnc3)S(=O)(=O)[C@@H]2CC1,103
COc1cc(/C=C/c2ccc(OC)cc2OC)cc(OC)c1,-76*!
Cc1noc(C[C@H]2C[C@@H]3CN(C(=O)c4occc4C)C[C@H]3O2)n1,6
CCc1nc(SCC(=O)NC(c2ccncc2)c2ccccc2C)n[nH]1 (stereo not given),-7
O=C(NCCc1csc(-c2ccc(Cl)cc2)n1)c1ccc(F)cc1,-60
CCOc1ccc(NC(=O)c2nc3ccccc3nc2-n2nc(C)cc2C)cc1,-99*
Cc1ccc(-c2nc(C(=O)N3CCCCC3c3cccnc3)c3n2CCCCC3)cc1 (stereo not given),105
O=c1[nH]c(NCCO)nc2sc3c(c12)CCCC3,9
Cc1cc(NC(=O)CCCC(=O)O)no1,-33
COc1nccc(-c2c(-c3ccc(F)cc3)ncn2C2CCC(O)CC2)n1 (stereo not given),-79*
COCc1ccc(C(=O)NC2CCCc3c2cnn3C)o1 (stereo not given),-10
CCCNC(=O)N1C[C@H](C)[C@H](OC)CN(C)C(=O)c2ccc(NC(=O)CC)cc2OC[C@@H]1C,-1
CCOC(=O)C1CN(S(=O)(=O)c2ccc(C)cc2)c2ccccc2O1 (stereo not given),43
CSc1ccc(C2c3[nH]c4ccccc4c3CCN2C(=O)c2ccc(F)cc2)cc1 (stereo not given),-42
Cn1nc2c(c1C(=O)Nc1ccc(N3CCCCC3)c(F)c1)CCCC2,-95*
CC1CCN(S(=O)(=O)c2ccc3c(c2)CCC(=O)N3CC(=O)NCc2ccccn2)CC1,36
Cc1cnn(Cc2nc(-c3ccc(NC(=O)c4c(F)cccc4Cl)cc3)oc2C)c1,-54
Oc1ccc([C@H]2Oc3cc(O)cc(O)c3C[C@H]2O)cc1,7
COc1ccc(CNC(=O)Cn2c(N)nc(C)c(C)c2=O)cc1,-29
COCC(=O)N1CCCC(C(=O)N(C)Cc2cc(C(C)(C)C)n[nH]2)C1 (stereo not given),5
Cc1cc(Cl)nc(-c2ccc(Br)cc2)n1,10
Cc1onc(-c2ccccc2)c1CNC(=O)Nc1csc2ccccc12,-98*
O=C1CN(/N=C/c2ccc(-c3ccc([N+](=O)[O-])cc3)o2)C(=O)N1,-76*
SMILES,Tg IFNy HTS
CC(=O)N1CCC(Cc2cncc(Cl)n2)CC1,-25
COc1ccc(-c2nc3c(s2)CN(S(=O)(=O)c2ccc(NC(C)=O)cc2)CC3)cc1,-26
Cc1ccc(NC(=S)C2CC(C)OC(C)C2)cc1C (stereo not given),29
COc1cccc(NC(=O)Cn2c(=O)cc(C(=O)N3CCc4ccccc4C3)c3ccccc32)c1,-14
Cc1nc(NCc2ccccc2OC(C)C)cc(C(C)n2ncc3ccccc3c2=O)n1 (stereo not given),14
CCNC(=O)c1nc(Nc2ccc(C)cc2)c2ccccc2n1,-26
CCCCc1c(C)[nH]c2ccccc2c1=O,-99*
CCOc1cc(C(=O)NCCc2csc(-c3cccc(F)c3)n2)cc(OCC)c1OCC,39
FC(F)(F)c1ccc2c(c1)Nc1ccccc1S2,90
C=CCNC(=O)C1(Cc2cccc(-c3cncnc3)c2)CCN(C(=O)c2cnccn2)CC1,-93*
COc1ccccc1C(=O)Nc1cccc(NC(=O)c2c(Cl)cnn2C)c1,-85*
CCC(=O)N(Cc1ccc(C)cc1)Cc1cc2cccc(C)c2n2nnnc12,34
C[C@@H](O)C#Cc1ccc([C@@H]2[C@H](CO)N3CCCCN(CC4CC4)C[C@@H]23)cc1,35
COc1cc(C(=O)N2CCc3c([nH]c4ccccc34)C2c2ccc(SC)cc2)cc(OC)c1OC (stereo not given),-60
CC(C)n1cnc(-c2nc(C(=O)NCCc3cccnc3)c3ccccn23)c1,7
Cc1nc(CN2CCOCC3(CN(CCO)CCO3)C2)cs1 (stereo not given),1
COc1ccc(C(=O)N2CCN(c3cnn(C)c(=O)c3Cl)CC2)cc1OC,0
Cn1nc(C2CC2)c2c1NC(=O)CC2c1ccc(CN2CCCCC2)s1 (stereo not given),66
CC(C)COCC(CN(Cc1ccccc1)c1ccccc1)N1CCCC1 (stereo not given),-76*!
O=C(NCCCN1CCCC1=O)C1CCN(Cc2cc3ccccc3n2Cc2ccccc2)CC1,0
C[C@]12CCC3c4ccc(OS(=O)(=O)O)cc4CCC3C1CC[C@H]2O (stereo not given in full),9
Cc1cccc2[nH]c(CCN(C)C(=O)c3ccoc3)nc12,9
Cc1ccc(CN2C[C@@H](c3ccccc3)[C@@]3(CCNC3=O)C2)o1,-31
CC(=O)OC(C)C1CCC2C3CC[C@H]4CC(=O)CCC4(C)C3CCC12C (stereo not given in full),-97*
Cc1cccc(-c2nc(C)c(CCNC(=O)C(=O)Nc3c(C)cccc3C)s2)c1,11
